Hit rate of the full screen: of about 59,000 compounds, about 6,500 (11%) were called active. About 15% were inconclusive and are not listed. No stated cut-off is given here; in the data, active means max dye-equivalent concentration above about 10 nM; inconclusive means mostly about 1.1 nM to 9.6 nM; inactive means weaker than that. Shown is part of a subset that was picked to be rich in actives.
Assay: qHTS Assay for Spectroscopic Profiling in A350 Spectral Region
Conditions: Compound autofluorescence, 340/450 nm, Alexa 350 dye-equivalents; hits give high values

Row | Compound | max dye-equivalent concentration
1 | CCOC(=O)c1csc(NC(=O)c2ccc(S(=O)(=O)N3CCCC3)cc2)n1 | inactive
2 | CCCSc1nc2c(c(=O)[nH]c(=O)n2C)n1CCc1ccccc1 | inactive
3 | O=C(Nc1ccc(Oc2ccccc2)cc1)c1ccco1 | inactive
4 | CCOC(=O)c1ccc(CS(=O)c2ccc(Cl)cc2)o1 (configuration not stated) | inactive
5 | O=c1[nH]c(=O)c2nc3ccccc3nc2[nH]1 | 200 nM (active)
6 | Oc1ccccc1CNCc1ccccc1O | inactive
7 | CCOc1ccc(N=C2SC(C(=O)O)CC(=O)N2C)cc1 (configuration not stated) | inactive
8 | Cc1c(NC(=O)c2cccnc2)c(=O)n(-c2ccccc2)n1C | inactive
9 | COc1ccc(S(=O)(=O)Nc2c(C)n(C)n(-c3ccccc3)c2=O)cc1 | inactive
10 | CCOC(=O)c1[nH]cnc1C(=O)NC1CCCCC1 | inactive
11 | COc1ccc(C)cc1-n1nnnc1SCC(=O)c1cc(C)n(Cc2ccco2)c1C | inactive
12 | CCOC(=O)N1CCN(C(=O)C2CCN(c3ncnc4c3sc3cccc(F)c34)CC2)CC1 | 18 nM (active)
13 | CC1(C)C(=O)C2(CCCCC2)C(=O)OC1c1cccs1 (configuration not stated) | inactive
14 | Cn1c(=S)c2[nH]c(SCCCc3ccccc3)nc2n(C)c1=O | 12 nM (active)
15 | COc1ccc(NC(=O)CN(C)S(=O)(=O)c2ccccc2)cc1OC | inactive
16 | COc1ccccc1CNc1ncnc2ccc(-c3c(C)noc3C)cc12 | inactive
17 | O=C(CN1C(=O)CCS(=O)(=O)c2ccccc21)NCc1ccc(F)cc1 | inactive
18 | CCOC(=O)N1CCN(C(=O)C2CCN(S(C)(=O)=O)CC2)CC1 | inactive
19 | CCn1c2c(c3ccc(OC)cc31)CCCC2=O | 11 nM (active)
20 | Cc1cc(=O)[nH]c(SCc2cc(Cl)ccc2OC(F)F)n1 | inactive
21 | CN1CCc2[nH]nc(-c3n[nH]c4c3CN(C)CC4)c2C1 | inactive
22 | CC(=O)Nc1ccn(Cc2c(F)cccc2Cl)n1 | inactive

Row | Compound | max dye-equivalent concentration
23 | CCOC(=O)C1=C(CNC2CCCCC2)NC(=O)NC1c1cc(C)ccc1C (configuration not stated) | inactive
24 | CC(Sc1nncs1)C(=O)NCc1ccc2c(c1)OCO2 (configuration not stated) | inactive
25 | CC(C)OC(=O)c1cc(NC(=O)C2C3CCC(O3)C2C(=O)O)cc(C(=O)OC(C)C)c1 (configuration not stated) | 13 nM (active)
26 | c1ccc2c(CNn3cnnc3)cccc2c1 | inactive
27 | COC(=O)COc1ccc(S(=O)(=O)Nc2ccc(NC(C)=O)cc2)cc1 | inactive
28 | Cn1c(-c2ccco2)nc2cc3ccccc3cc21 | 1100 nM (active)
29 | CCc1nnc(NC(=O)CSc2nnc(COc3ccc(C#N)cc3)n2-c2ccccc2)s1 | inactive
30 | O=C(Nc1ccccc1F)C1C2C=CC3(O2)C1C(=O)N(c1cccnc1)C3C(=O)NC1CCCCC1 (configuration not stated) | inactive
31 | O=c1ccn(Cc2ccccc2Cl)cc1 | inactive
32 | CCNC(=O)CCc1nc(-c2ccc(C(C)(C)C)cc2)no1 | inactive
33 | C=CCn1c(COc2cccc3cccnc23)nnc1SCC(=O)OC | inactive
34 | O=C(NCc1cccnc1)c1cn(-c2ccccc2)nc1-c1cccs1 | inactive
35 | Cn1cccc1C(=O)Nc1nccs1 | inactive
36 | COc1cccc(-n2cc3c(c2-c2ccccc2)c(=O)n(C)c(=O)n3C)c1 | 10 nM (active)
37 | CN1C(C)(C)CC(NC(=O)CCC(=O)NC2CC(C)(C)N(C)C(C)(C)C2)CC1(C)C | inactive
38 | Cc1cc(C)c2c(n1)nn1c(N3CCN(c4cccc(Cl)c4)CC3)cc(C)nc21 | 110 nM (active)
39 | Cc1nn(Cc2ccccc2)c(Cl)c1C(=O)OC1CCOC1=O (configuration not stated) | inactive
40 | Cc1cccc(OCc2nnc(SCn3nnc4ccccc4c3=O)o2)c1 | inactive
41 | CCN(CC(=O)NCc1cccs1)c1nnnn1-c1ccccc1 | inactive
42 | CCn1c(SCC(=O)Nc2ccc3c(c2)OCCO3)nc2c(c1=O)SC(C)C2 (configuration not stated) | inactive
43 | COc1ccc(N2CCN(C(=O)CSc3ncnc4c3cnn4-c3ccc(OC)cc3)CC2)cc1 | inactive
44 | Cn1cccc1C(=O)NC(=O)COC(=O)Cc1coc2ccc3ccccc3c12 | 38 nM (active)

Row | Compound | max dye-equivalent concentration
45 | O=c1ccc2cc(S(=O)(=O)N3CCN(c4ccccc4)CC3)ccc2o1 | inactive
46 | Cn1c(=O)[nH]c(=O)c2c1nc(N1CCCCCC1)n2CC(=O)c1ccccc1 | inactive
47 | Cc1cc(NC(=O)c2cnn3cccnc23)n(-c2ccccc2)n1 | inactive
48 | O=C(CSc1nc2[nH]ncc2c(=O)n1-c1ccccc1)N1CCCc2ccccc21 | inactive
49 | Fc1ccc2nc(N3CCCCC3)sc2c1 | inactive
50 | COc1ccc2[nH]c(=O)c(CN(Cc3nnnn3CCc3ccccc3)CC3CCCO3)cc2c1 (configuration not stated) | 300 nM (active)
51 | Cc1ccc(Cc2nc(-c3cccc(C)c3)no2)cc1 | inactive
52 | COc1ccc(OCc2cccc(C(=O)N3CCCC3)c2)cc1 | 18 nM (active)
53 | COc1ccc(S(=O)(=O)N2CCCCC2)cc1Br | inactive
54 | COc1cccc(Cn2c(=O)c(C)nc3cnc(Oc4ccccc4)nc32)c1 | inactive
55 | CCOC(=O)CSc1nnc(CNC(=O)c2ccco2)n1-c1ccc(F)cc1 | inactive
56 | COc1cc(C2C(C(=O)c3sc(C)nc3C)=C(O)C(=O)N2CCN(C)C)cc(OC)c1OC (configuration not stated) | inactive
57 | CCOC(=O)N1CCN(C(=O)CNC(=O)Cc2ccc(Cl)cc2)CC1 | inactive
58 | COc1ccccc1CNc1ccnc(-c2c(C)noc2C)n1 | inactive
59 | c1ccc(CSc2nnc(-c3ccco3)n2Cc2ccccc2)cc1 | inactive
60 | Cn1c(=O)c2c(nc(N3CCCCCC3)n2CC(O)COc2ccc(Cl)cc2)n(C)c1=O (configuration not stated) | 49 nM (active)
61 | Cc1ccc(NC(=O)N2CCC(C(=O)NCc3ccc(F)cc3)CC2)cc1 | inactive
62 | Cc1ccc(C(c2nnnn2C(C)(C)C)N2CCc3ccccc3C2)cc1 (configuration not stated) | inactive
63 | Cc1nc2cnc(Oc3cccc(Cl)c3)nc2n(C2CC2)c1=O | inactive
64 | CC(NCCO)C(=O)C12CC3CC(CC(C3)C1)C2 (configuration not stated) | 43 nM (active)
65 | c1coc(-c2nc3nc4ccccc4n3nc2-c2ccco2)c1 | inactive
66 | CCN1C(=O)/C(=C\N2CCN(c3ccccc3)CC2)SC1=S | inactive

Row | Compound | max dye-equivalent concentration
67 | O=c1oc2cc(O)ccc2cc1-c1ccc(F)cc1 | 100 nM (active)
68 | CCCCC(CCC(=O)Nc1ccc(C(=O)OCC)cc1)C(=O)O (configuration not stated) | inactive
69 | COc1ccccc1NC(=O)C1=C(C)NC2=C(C(=O)CCC2)C1c1ccc(C)o1 (configuration not stated) | 16 nM (active)
70 | CC(=O)NC(Cc1ccc(F)cc1)C(=O)O (configuration not stated) | inactive
71 | COc1ccc2[nH]cc(CCNc3cc(-c4ccccc4CN(C)C)ncn3)c2c1 | inactive
72 | Cc1nc(C)c(C(=O)Nc2ccc(C)c(F)c2)o1 | inactive
73 | CS(=O)(=O)N(Cc1nc2sc3c(c2c(=O)[nH]1)CCCC3)C1CCCCC1 | 44 nM (active)
74 | O=C(COc1ccccc1F)NC1CC1 | inactive
75 | Clc1ccc(Nc2nc(-c3cccs3)cs2)nc1 | inactive
76 | Cc1ccc(NC(=O)c2nc[nH]c2C(=O)N2CCCCC2)c(C(=O)c2ccccc2)c1 | inactive
77 | COc1ccc(C2C(C(=O)Nc3ccccc3OC)=C(C)Nc3nnnn32)c(OC)c1 (configuration not stated) | inactive
78 | Cc1cc(C)c2cc(CN(Cc3cccs3)Cc3nnnn3CC3CCCO3)c(=O)[nH]c2c1 (configuration not stated) | inactive
79 | CC(=NCC1CCCO1)c1c(O)[nH]c(=O)[nH]c1=O (configuration not stated) | inactive
80 | COC(=O)N1CCC2(CCCN(c3ccncc3)C2)CC1 | inactive
81 | NC[C@@H]1O[C@H](O[C@@H]2[C@H](O[C@@H]3O[C@H](CO)[C@@H](COC[C@H]4O[C@@H](CN)[C@@H](O)[C@@H](O)[C@@H]4N)[C@@H]3O)[C@@H](O)[C@@H](N)C[C@H]2N)[C@@H](N)[C@H](O)[C@@H]1O | inactive
82 | CCn1c(SCC(=O)NCC2CCCO2)nc2cc(S(=O)(=O)N3CCCCC3)ccc21 (configuration not stated) | inactive
83 | COc1ccc(CNc2ncncc2-c2ccccc2OC)c(OC)c1 | inactive
84 | COC(=O)Cn1cc(C(=O)c2cccs2)c2ccccc21 | inactive
85 | CC1CCCCC1NC(=O)CCS(=O)(=O)c1cccc2nonc12 (configuration not stated) | inactive
86 | CC(=O)Nc1ccc(NS(=O)(=O)c2cc(C)sc2C)cc1 | inactive
87 | COc1ccc(OC)c(S(=O)(=O)N(C)CC(=O)N2CCN(c3ccccc3)CC2)c1 | inactive
88 | O=c1[nH]c(=O)n(Cc2ccco2)c2c1C(C(F)(F)F)(C(F)(F)F)N=C(c1ccco1)N2 | 18 nM (active)

Row | Compound | max dye-equivalent concentration
89 | CCCCCCn1c(CN2CCCC(C)C2)nc2c1c(=O)n(C)c(=O)n2C (configuration not stated) | inactive
90 | CC(C)(C)c1cc(C(=O)NCc2cccnc2)ccn1 | inactive
91 | COc1ccc(Cl)cc1NC(=O)C1CC(=O)N(c2ccc(F)cc2)C1 (configuration not stated) | inactive
92 | COc1ccc(-c2nc(SCC(=O)N3CCOCC3)n[nH]2)cc1 | inactive
93 | CCCn1c(=O)c2[nH]c(C3CCCC3)nc2n(CCC)c1=O | inactive
94 | COc1ccc(Br)c2c1C[C@H](C(=O)O)CC2 | inactive
95 | O=C(CSc1nnc(-c2ccco2)n1CC1CCCO1)c1ccccc1 (configuration not stated) | inactive
96 | CC1Cc2ccccc2N1C(=O)Cn1cnc2ccccc2c1=O (configuration not stated) | inactive
97 | O=C(c1cccs1)N1CCCC(c2nc(-c3ccc(F)cc3)no2)C1 (configuration not stated) | inactive
98 | CCOC(=O)CNC(=O)c1nn(-c2cccc(OC)c2)c(=O)c2ccccc12 | inactive
99 | Fc1ccccc1OCCSc1nc2ccccc2o1 | inactive
100 | Fc1ccc2[nH]c3c(N4CCSCC4)ncnc3c2c1 | 13 nM (active)
101 | O=C(CSc1nnc(-c2ccccn2)n1-c1ccccc1)Nc1ccc2c(c1)OCO2 | inactive
102 | Cc1nc2cnc(N3CCNCC3)nc2n(CCc2ccccc2)c1=O | 60 nM (active)
103 | COc1cc(NS(=O)(=O)c2ccc(NC(C)=O)cc2)cc(OC)c1 | inactive
104 | O=C(/C=N/O)Nc1ccccc1 | inactive
105 | CN1CCN(S(=O)(=O)c2ccc(NC(=O)C3CCCO3)cc2)CC1 (configuration not stated) | inactive
106 | ClC(Cl)(Cl)C(N1CCN(c2ccccc2)CC1)N1CCN(c2ccccc2)CC1 | inactive
107 | CC(C)CCNC(=O)CN(C(=O)Cn1nnc(-c2ccc(F)cc2)n1)C1CCCC1 | inactive

Source: PubChem BioAssay AID590 (National Center for Advancing Translational Sciences (NCATS), 2007)
